{"source": "PubChem BioAssay (Tox21)", "note": "Inconclusive results are not listed. The source made the active and inactive calls. Unless noted, calls come from the whole dose curve; as a rule, active = well fitted curve in the direction sought with a large enough effect in the repeat runs; inconclusive = weak or mixed curves; inactive = flat fitted curve, though single readings scatter. % is set by controls: 0 for no effect and ±100 for the full control effect.", "data": [{"tested_on": "not listed separately", "assay": "qHTS assay to test for compound auto fluorescence at 460 nm (blue) in HepG2 cells (AID 720687)", "settings": "autofluorescence 405/460 nm, 1 h; series mostly up to 91.3 µM; fluorescence, % of fluorescent control: at the top concentration", "procedure,_shortened": "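Cells (2,000/well in MEM with 10% FBS) attached overnight at 37 C, then were exposed to compound or DMSO for 1 hr at 37 C, 5% CO2. Fluorescence read at Ex/Em 405/460 nm, expressed as triamterene-equivalent signal.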", "values": [{"compound": "CSc1nc(N=[N+]=[N-])nc(NC(C)C)n1", "fluorescence, % of fluorescent control": "0.0226% (inactive)"}, {"compound": "O=C(CCN1CC1)OCC(CO)(COC(=O)CCN1CC1)COC(=O)CCN1CC1", "fluorescence, % of fluorescent control": "-0.0242% (inactive)"}, {"compound": "[O]=[Cd]", "outcome": "inactive"}, {"compound": "CCCSC(=O)Cl", "fluorescence, % of fluorescent control": "0.01% (inactive)"}, {"compound": "CCS(=O)(=O)C(C)(C)S(=O)(=O)CC", "fluorescence, % of fluorescent control": "-0.136% [at 46 µM] (inactive)"}, {"compound": "Nc1n[nH]c(N)n1", "fluorescence, % of fluorescent control": "-0.0139% [at 95.7 µM] (inactive)"}, {"compound": "CCC/C(=N\\OCC)C1=C(O)CC(CC(C)SCC)CC1=O", "note": "(configuration not stated)", "fluorescence, % of fluorescent control": "-0.101% (inactive)"}, {"compound": "O=[N+]([O-])c1cccc2c([N+](=O)[O-])cccc12", "fluorescence, % of fluorescent control": "-0.0745% (inactive)"}, {"compound": "CC1=NNC(=O)N(/N=C/c2cccnc2)C1", "fluorescence, % of fluorescent control": "-0.0345% (inactive)"}, {"compound": "CCCCN(CCCCO)N=O", "fluorescence, % of fluorescent control": "0.0915% (inactive)"}]}, {"target": "Glucocorticoid receptor (Homo sapiens) (UniProt P04150)", "sequence (P04150 whole entry, looked up)": "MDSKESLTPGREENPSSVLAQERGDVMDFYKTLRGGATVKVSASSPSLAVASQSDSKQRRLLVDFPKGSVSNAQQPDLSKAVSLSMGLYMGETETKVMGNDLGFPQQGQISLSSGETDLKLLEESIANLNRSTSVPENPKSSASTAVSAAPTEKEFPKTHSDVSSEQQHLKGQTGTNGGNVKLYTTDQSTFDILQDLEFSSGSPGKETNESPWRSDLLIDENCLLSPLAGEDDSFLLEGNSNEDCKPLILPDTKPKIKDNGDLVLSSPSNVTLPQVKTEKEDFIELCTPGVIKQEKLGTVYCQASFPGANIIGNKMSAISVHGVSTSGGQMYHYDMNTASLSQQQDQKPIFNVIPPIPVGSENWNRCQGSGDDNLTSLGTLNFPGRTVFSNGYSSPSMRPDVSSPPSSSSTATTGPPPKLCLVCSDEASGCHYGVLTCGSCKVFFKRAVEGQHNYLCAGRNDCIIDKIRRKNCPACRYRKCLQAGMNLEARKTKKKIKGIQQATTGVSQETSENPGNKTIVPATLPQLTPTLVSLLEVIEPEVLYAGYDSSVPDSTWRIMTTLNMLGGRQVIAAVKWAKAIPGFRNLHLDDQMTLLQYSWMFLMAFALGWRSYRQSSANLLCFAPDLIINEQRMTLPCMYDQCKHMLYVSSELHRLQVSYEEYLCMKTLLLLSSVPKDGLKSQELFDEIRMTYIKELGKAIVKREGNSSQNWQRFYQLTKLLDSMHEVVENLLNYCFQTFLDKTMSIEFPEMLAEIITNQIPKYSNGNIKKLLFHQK", "assay": "qHTS assay to identify small molecule agonists of the glucocorticoid receptor (GR) signaling pathway (AID 720691; active = well fitted activation curve with a large enough effect in the signal ratio in the repeat runs, not every such curve was filed as active; the % refers to the signal ratio)", "settings": "GR-bla HeLa, beta-lactamase reporter ratio, 18 h; series mostly up to 62.4 µM; activation: at the top concentration", "procedure,_shortened": "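A HeLa cervical cancer line expressing GR and a glucocorticoid response element-driven beta-lactamase gene is treated with compounds for 18 h; LiveBLAzer B/G FRET substrate is then applied and fluorescence read.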", "values": [{"compound": "CCCCc1ccc(O)cc1", "activation": "-0.577% (inactive)"}, {"compound": "O=NN1CCCCC1", "activation": "0.233% (inactive)"}, {"compound": "ClCCOCOCCCl", "activation": "0.0728% [at 79.2 µM] (inactive)"}, {"compound": "N#CCBr", "activation": "2.07% [at 79.2 µM] (inactive)"}, {"compound": "C[C@H]1CCC[C@H](O)CCCCCc2cc(O)cc(O)c2C(=O)O1", "outcome": "inactive"}, {"compound": "CC1=C(C(=O)Nc2ccccc2)S(=O)(=O)CCO1", "activation": "-6.87% (inactive)"}, {"compound": "CC(C)CC(N(C)C)C1(c2ccc(Cl)cc2)CCC1", "note": "(configuration not stated)", "activation": "-0.115% (inactive)"}, {"compound": "CC(=O)C(Cl)Cl", "activation": "-1.3% [at 79.2 µM] (inactive)"}, {"compound": "CC(C)[N+](=O)[O-]", "activation": "-0.0518% (inactive)"}, {"compound": "CCOP(=S)(OCC)Oc1nc(Cl)n(C(C)C)n1", "activation": "0.547% (inactive)"}, {"compound": "COc1ccc2c(c1OC)CN1CCc3cc4c(cc3C1C2)OCO4", "note": "(configuration not stated)", "activation": "0.847% [at 29.2 µM] (inactive)"}, {"compound": "CCNc1nc(NC(C)C)nc(OC)n1", "activation": "-0.0853% (inactive)"}, {"compound": "COC(=O)c1ccccc1S(=O)(=O)NC(=O)N(C)c1nc(C)nc(OC)n1", "activation": "0.178% [at 79.2 µM] (inactive)"}, {"compound": "C=CCC1=C(C)[C@@H](OC(=O)[C@@H]2[C@@H](C=C(C)C)C2(C)C)CC1=O", "activation": "6.58% (inactive)"}, {"compound": "CCCCOC(=O)c1ccccc1N", "activation": "0.404% [at 79.2 µM] (inactive)"}, {"compound": "[As]#[In]", "activation": "-0.532% (inactive)"}, {"compound": "CN1CCC(O)(c2ccc(F)cc2)C(C(=O)c2ccc(F)cc2)C1", "note": "(configuration not stated)", "activation": "-2.98% (inactive)"}]}]}
